# This excerpt belongs to a sample that is enriched for hits.
# p53 reactivation: restores transcriptional activity of mutant p53; H1299 p53-A138V BP100-luciferase reporter, luminescence, 24 h; Potency, µM (doses to about 92.2 µM), inactives show at the top dose activity change, positive = activation, actives largely listed as activators; 320,000 tested, 0.063% active; AID 504706; also: potency is read from the fitted curve at half-maximal effect; % of control where 0% means no effect; nearly all actives have a fitted effect of over 45% in size
#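 p53-null H1299 cells stably carrying temperature-sensitive p53-A138V and a BP100-luciferase reporter were pinned with compounds (4-point, 1:5 series) and held 24 hrs at 37 deg C. Luminescence was read 10 min after detection reagent.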
# Menin-MLL FL inh: displaces fluorescein MLL peptide from human menin. Fluorescence polarization, fluorescein-MLL peptide displacement from menin. FP activity change, % at 61.4 µM. 290,000 tested, under 10 active. AID 1766; active = well fitted curve in the direction sought with a large enough effect in the polarisation, not every such curve was filed as active; inconclusive = small, poorly fitted or top-dose-only effect, or effect the other way, or a change in a side signal; inactive = no such curve, though single readings can be large or run the other way; the % refers to the polarisation; also: % of control where 0% means no effect
# CXXC DNA block: MLL CXXC-DNA interaction inhibition; Q03164; MLL-CXXC / FITC-HOXA9 DNA fluorescence polarization; Potency, µM (top dose mostly 115 µM), inactives show at the highest dose activity change, negative = inhibition, hits mostly inhibitors; 290,000 tested, 0.037% active; AID 2662; active = well fitted inhibition curve with a large enough effect in the polarisation, with a control signal flat, not every such curve was filed as active; inconclusive = small, poorly fitted or top-dose-only effect, or effect the other way, or a change in a side signal; inactive = no such curve, though single readings can be large or run the other way; the % refers to the polarisation; also: potency is read from the fitted curve at half-maximal effect
#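 Fluorescence polarization: 7 uM MLL-CXXC (stock) preincubated 5 min with compounds, then 50 nM fluorescein-HOX-A9 DNA (stock) added; 30 min ambient. Buffer 50 mM Tris-HCl pH 7.5, 50 mM NaCl, 1 mM DTT, 0.05% BSA.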
# ClpP mod: qHTS Assay for Activators of ClpP; ATP-dependent Clp protease proteolytic subunit (Bacillus subtilis (strain 168)), P80244; purified B. subtilis ClpP, FRET peptide cleavage, 20 min; Potency, µM (doses to about 57.5 µM), for the others: top-dose activity change, negative = active; 340,000 tested, 1.9% active; active = well fitted falling curve with a large enough effect; inconclusive = small, poorly fitted or top-dose-only effect; inactive = no such curve, though single readings can be large or run the other way; also: potency is read from the fitted curve at half-maximal effect; the source files actives as falling curves though it sought activators and does not explain the sign; nearly all actives have a fitted effect of over 65% in size
# Target sequence (P80244 whole entry, looked up): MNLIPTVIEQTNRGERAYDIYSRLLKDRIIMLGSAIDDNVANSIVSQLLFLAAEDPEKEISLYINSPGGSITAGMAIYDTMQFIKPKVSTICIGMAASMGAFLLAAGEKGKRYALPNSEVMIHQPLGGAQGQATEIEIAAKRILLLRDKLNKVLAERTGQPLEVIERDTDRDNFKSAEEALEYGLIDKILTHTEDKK
#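 ClpP 10 microg/mL final, pH 8 Tris/KCl buffer with BSA, glycerol, Tween-20; compound pinned in; FRET-FV substrate; RT 20 min; Ex320/Em430; ΔFRET vs ADEP 5.8 microM, DMSO, no enzyme.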
# Menin-MLL TR inh: inhibitors of human menin-MLL interaction, mutant MLL peptide; AID 1768; Potency, µM (titrated, usually from 61.6 µM), for inactives: top-dose FP activity change, negative = inhibition, most hits filed as inhibitors; Menin + Texas Red MLL mutant peptide, fluorescence polarization; O00255; 270,000 tested, 0.23% active; active = well fitted inhibition curve with a large enough effect in the polarisation, with a control signal flat, not every such curve was filed as active; inconclusive = small, poorly fitted or top-dose-only effect, or effect the other way, or a change in a side signal; inactive = no such curve, though single readings can be large or run the other way; the % refers to the polarisation; also: potency is read from the fitted curve at half-maximal effect; % of control where 0% means no effect
# ClpP inh valid: validation of B. subtilis ClpP protease hits (inhibitors) | shares compounds with ClpP mod | purified B. subtilis ClpP, FRET-FV substrate cleavage, 20 min | Potency, µM (top dose mostly 57.5 µM), for the others: top-dose activity change, negative = inhibition, usual class: inhibitors | 470 tested, 40% active; also: potency is read from the fitted curve at half-maximal effect; % is scaled to controls: 0 for no effect and ±100 for the full control effect; nearly all actives have a fitted effect of over 70% in size
# Numbers without * were called inactive; ? = inconclusive; . = no result shown; [ ] = dose if it differs, or a comment. Unless noted, calls follow the shape of the dose curve; as a rule, active = well fitted curve in the direction sought with a large enough effect; inconclusive = small, poorly fitted or top-dose-only effect, or another doubt; inactive = no such curve, though single readings can be large; an effect the other way counts as inactive or inconclusive.
SMILES,p53 reactivation,Menin-MLL FL inh,CXXC DNA block,ClpP mod,Menin-MLL TR inh,ClpP inh valid
Cc1ccccc1C(=O)Nc1cccc(OCc2cc(=O)n3c4c(sc3n2)CCCC4)c1,.,.,.,-28%,.,.
Cc1cccc(-c2cc3nc(-c4ccccc4)cc(N4CCC5(CC4)OCCO5)n3n2)c1,-10%,1,3%,3.2µM*,-5%,24µM*
CCOc1ccc(Cn2c(CNS(=O)(=O)c3cccs3)nc3cccnc32)cc1,.,.,.,-4%,.,.
COc1ccc(N(C(=O)c2ccc(OC)c(OC)c2)S(=O)(=O)c2ccc(Cl)cc2)cc1,.,.,.,-3%,.,.
COc1ccc(Nc2cc(C(=O)NC3CCCC3)c3ccccc3n2)cc1,.,.,.,38%,.,-10%
CCCCN(CC)C(=O)c1nn(C)c2c1CSc1ccccc1-2,.,.,.,-1%,.,.
O=C1[C@@H]2[C@H]3[C@H](O)[C@H](O)C/C(=N/OC[C@@H](O)COCc4ccco4)[C@H]3CC[C@H]2C(=O)N1c1ccc(F)cc1F,.,-1[11.7 µM],.,.,6%[11.7 µM],.
O=S(=O)(c1ccc2c(Cl)cccc2c1)N1CCN(c2nc(-c3cccs3)nc3ccccc23)CC1,.,.,.,4.5µM*,.,22µM*
O=S(=O)(c1ccc2c(c1)CCCC2)N1CCN(c2nc(-c3cccs3)nc3ccccc23)CC1,.,.,.,8.9µM*,.,24µM*
O=c1oc2cc(OCc3ccc(F)cc3F)ccc2cc1-c1ccccn1,-2%,-1,12%,3.2µM*,8%,9.7µM*
O=C1NC(c2ccco2)Nc2ccccc21 (stereo not given),-6%,0,-5%,10µM*,2%,24µM*
COc1ccc2c(c1)[nH]c1c(=O)n(Cc3ccccn3)cnc12,2%,0,-3%,-8%,-10%,.
Cc1cc(=O)oc2cc(OCc3cc4c(cc3Cl)OCO4)ccc12,-5%,3,-1%,109%,6%,?
CCCC(=O)Nc1cc(-c2nc3ncccc3o2)ccc1C,-1%,0,-3%,3.2µM*,-10%,24µM*
CCCCCCCCCCCCCCNCCO,.,-1,10%,.,6%,.
CCN(CC(=O)Nc1c(F)cccc1F)C(=O)Cc1csc(-c2ccc(OC)c(OC)c2)n1,-6%,.,.,3.2µM*,.,12µM*
Cc1ccc2nc(-c3ccc(O)c(O)c3)cn2c1,-5%,-7,-13%,.,-4%,.
Cc1cc(C)c(NC(=O)CSc2nnnn2-c2cccnc2)c(C)c1,3%,0,10%,.,-7%,.
COCCCn1c(=N)c(C(=O)NCc2cccnc2)cc2c(=O)n3cc(C)ccc3nc21,.,.,.,4%,.,.
COc1ccc(C2C=C(c3ccccc3)Nc3nnnn32)cc1 (stereo not given),?,?,12%,?,31%,.
Cc1cc(Cl)ccc1Oc1nc(-c2ccc(F)cc2)ccc1C#N,-4%,1,-4%,91%,?,?
C=CCn1c(SC(C)C#N)nc2ccccc2c1=O (stereo not given),.,.,.,1%,.,.
Clc1ccc(N2N=C(c3cccs3)CC2c2ccco2)cc1 (stereo not given),4%,4,-1%,3.5µM*,?,27µM*
COc1cc2c(NC3CCN(C(C)C)CC3)nc(N3CCCN(C)CC3)nc2cc1OCCOCCN1CCCC1,.,.,.,4%,.,.
CC(=O)N(CCP(=O)(c1ccccc1)c1ccccc1)Cc1ccco1,20%,3,8%,-2%,-13%,.
SMILES,p53 reactivation,Menin-MLL FL inh,CXXC DNA block,ClpP mod,Menin-MLL TR inh,ClpP inh valid
Clc1cc(Cl)c(OCC#CI)cc1Cl,.,0,11%,.,3%,.
Cc1ccc(-c2nc3cc(C(C)C)ccc3o2)cc1NC(=O)c1cc2ccccc2o1,.,.,.,?,.,31µM*
CC(=O)OCCBr,.,-3,.,.,16%,.
c1ccc2c(c1)CCCN2,.,.,.,-1%,.,.
COC(=O)c1ccccc1NC(=O)c1ccc2nc(Cc3ccccc3)oc2c1,.,.,.,-6%,.,.
Cc1ccc(-c2cn3c(n2)sc2cc(C(=O)NCc4cccs4)ccc23)cc1,.,.,.,7.1µM*,.,27µM*
Cc1ccn2c(NC3CCCCC3)c(-c3cccc(SC4CCCCC4)c3)nc2c1,2%,.,.,?,.,.
CO[C@H]1/C=C\O[C@@]2(C)Oc3c(C)c(O)c4c(O)c(c(C=NN5CCN(C6CCCC6)CC5)c(O)c4c3C2=O)NC(=O)C(C)=CC=C[C@H](C)[C@H](O)[C@@H](C)[C@@H](O)[C@@H](C)[C@H](OC(C)=O)[C@H]1C,.,.,.,2%,.,.
CO[C@H]1/C=C/O[C@@]2(C)Oc3c(C)c(O)c4c(O)c(c(/C=N\N5CCN(C6CCCC6)CC5)c(O)c4c3C2=O)NC(=O)/C(C)=C\C=C\[C@H](C)[C@H](O)[C@@H](C)[C@@H](O)[C@@H](C)[C@H](OC(C)=O)[C@@H]1C,.,3,-3%,.,?,.
O=C(Nc1cccc(-c2nc3ccccc3o2)c1)c1ccc(-c2ccc(Br)cc2)o1,.,.,.,4µM*,.,11%
C=CCC(C)(NCc1ccccc1)C(=O)OCC (stereo not given),.,4,.,.,8%,.
CCOc1ccc(NC(=O)CC2C(=O)N(c3cccc(C)c3)C(=O)N2Cc2cccnc2)cc1 (stereo not given),.,.,.,-1%,.,.
COc1ccc(-c2cc(C(F)(F)F)nc(-n3cc(Cl)cn3)n2)cc1,5%,14,-1%,4µM*,-1%,22µM*
CC1(C)Cc2nc3oc4c(NCc5ccccc5)ncnc4c3cc2CO1,-2%,-1,2%,2.8µM*,-8%,9.7µM*
Cc1c2c(nc3c(C(=O)NC4CCCC4)cnn13)CCCC2,1%,3,2%,7.1µM*,-17%,22µM*
O=C(N/N=C1\C2CN3CCN(C2)CC1(c1ccccc1)C3)c1ccc(F)cc1,5%,7,-1%,.,-20%,.
CNC(=O)c1ccc(-c2ccccc2)s1,?,2,-8%,3.5µM*,-12%,27µM*
O=C(Cn1cc([N+](=O)[O-])cn1)NC1CCCCCC1,5%,1,-1%,.,1%,.
CCCCCCCCCC[n+]1ccc(/C=C/c2c(C)[nH]c3ccccc23)c2ccccc21,.,.,.,1%,.,.
COc1cc(C(=O)N2CCN(Cc3ccccc3C(F)(F)F)CC2)cc(OC)c1OC,-22%,0,-6%,1%,-14%,.
Cc1cccc(-c2cc3nc(C)cc(N4CC(C)CC(C)C4)n3n2)c1 (stereo not given),1%,2,?,0.79µM*,-6%,-5%
CCSc1nc(N)c(C#N)c(-c2ccco2)c1C#N,-10%,-1,-2%,?,?,.
CCc1ccc(NC(=O)CSc2nc3ncccc3[nH]2)cc1,.,.,.,-3%,.,.
O=C(Nc1ccc(F)cc1)c1sc2cc(C(F)(F)F)cnc2c1-c1cccs1,1%,0,0%,63%,-8%,-14%
O=C(Nc1ccc(F)c(Cl)c1)N1CCN(C(=O)c2nsc3ccccc23)CC1,.,.,.,4%,.,.
Cc1ccc(-c2cc3nc(-c4ccccc4)cc(N4CCC5(CC4)OCCO5)n3n2)cc1,7%,5,4%,7.1µM*,2%,4%
Cc1nc(N2CCN(C)CC2)c2nnn(Cc3ccccc3)c2n1,.,.,.,0%,.,.

# Source: PubChem BioAssay (National Center for Advancing Translational Sciences (NCATS))
